Compound activity: PubChem BioAssay, National Center for Advancing Translational Sciences (NCATS)
12-LOX inh – blocks human arachidonate 12S-lipoxygenase; P18054; purified 12hLO, xylenol orange hydroperoxide absorbance; Potency, µM (series often up to 108 µM), usual class: inhibitors; hit rate 1.1% among 580,000
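Hydroperoxide product was detected by ferrous iron/xylenol orange as the 573 to 405 nm absorbance ratio. Arachidonic acid at 40 uM (final) was turned over for 30 min at room temperature by 150 nM human 12hLO, pH 7.0 Hepes buffer, after 15 min compound preincubation.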
HP1b binding inh – inhibitors of HP1-beta chromodomain binding to methylated histone tails | P83916 | AlphaScreen HP1-beta / biotin-H3K9me3 peptide binding | hit rate 0.56% among 390,000 | Potency, µM (doses to about 114 µM), most hits filed as inhibitors | AID 540317; note: nearly all actives have a fitted effect of over 70% in size
Target sequence (P83916 whole entry, looked up): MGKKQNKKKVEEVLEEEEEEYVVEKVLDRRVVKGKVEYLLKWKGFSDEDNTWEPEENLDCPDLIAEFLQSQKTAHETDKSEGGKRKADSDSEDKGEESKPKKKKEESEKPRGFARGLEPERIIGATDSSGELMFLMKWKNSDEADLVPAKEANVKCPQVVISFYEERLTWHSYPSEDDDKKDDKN
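HP1-beta protein (50 nM final) preincubated 30 min at room temperature with biotinylated H3(1-18)K9me3 peptide (50 nM) in PBS pH 7.4, 0.01% Tween-20, then compound added for 30 min. AlphaScreen streptavidin donor/nickel chelate acceptor beads (10 ug/mL final), 30 min dark, luminescence read.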
Sfp PPTase inh – inhibitors of Bacillus subtilis Sfp phosphopantetheinyl transferase | Q9F4F7 | AID 1490 | Biochemical Sfp PPTase activity, qHTS | hit rate 3.5% among 310,000 | Potency, µM, hits mostly inhibitors;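 note: the enzyme is Sfp with the accession as filed and its product quenches rhodamine fluorescence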
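With Hepes-Na pH 7.6 buffer containing 10 mM MgCl2, Sfp (15 nM) modified BHQ-2-YbbR (12.5 uM) using rhodamine-CoA (5 uM). Two reads 30 minutes apart at 525/598 nm yielded each well's rate.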
BAZ2B block – BAZ2B (human) inhibition; Q9UIF8; AlphaScreen BAZ2B-H3K14Ac peptide displacement; Potency, µM (highest dose often 114 µM), most hits filed as inhibitors; hit rate 4.4% among 360,000; note: nearly all actives have a fitted effect of over 60% in size
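Inhibition is scored as reduced AlphaScreen emission. The BAZ2B/b-H3(5-23)K14Ac complex (50 nM each) in PBS pH 7.4, 0.01% Tween-20 meets compound (up to 110 uM) for 30 min at RT before bead addition.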
JMJD2A Tudor inh – inhibitors of human JMJD2A Tudor domain; Potency, µM (titrated, usually from 114 µM), hits mostly inhibitors; O75164; AID 504339; hit rate 4.4% among 390,000; AlphaScreen JMJD2A-Tudor / H3K4me3 peptide binding; note: nearly all actives have a fitted effect of over 50% in size
G9a inh – blocks human histone lysine methyltransferase G9a. Q96KQ7. G9a H3K9 monomethylation, AlphaScreen, 2 h. Potency, µM (doses to about 102 µM), actives largely listed as inhibitors. hit rate 8.8% among 350,000. AID 504332; note: nearly all actives have a fitted effect of over 75% in size
Target sequence (Q96KQ7 913-1193 limits assumed): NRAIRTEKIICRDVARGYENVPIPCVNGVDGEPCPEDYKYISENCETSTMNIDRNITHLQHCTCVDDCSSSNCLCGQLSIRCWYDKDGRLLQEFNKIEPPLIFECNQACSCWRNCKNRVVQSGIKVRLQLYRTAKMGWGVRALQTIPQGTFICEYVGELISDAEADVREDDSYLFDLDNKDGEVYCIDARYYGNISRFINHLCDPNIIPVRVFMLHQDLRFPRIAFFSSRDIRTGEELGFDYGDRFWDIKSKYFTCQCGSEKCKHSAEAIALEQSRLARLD
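G9a (20 nM) preincubated 15 min RT with compounds, then 500 nM biotinylated H3K9 peptide and 20 uM SAM added; 2 h RT reaction. Monomethyl-H3K9 product detected by AlphaScreen with anti-H3K9me1 antibody, streptavidin donor and anti-rabbit IgG acceptor beads.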
Hits are given with their value; 0 = inactive; ? = inconclusive; - = no result shown; [ ] = remark or other dose. Rows were chosen to be rich in hits. Some 8.7% of all compounds tested hit in one or more screens of this group. Calls come from the whole dose curve; as a rule, active = well fitted curve in the direction sought with a large enough effect; inconclusive = small, poorly fitted or top-dose-only effect, or another doubt; inactive = no such curve, though single readings can be large; an effect the other way counts as inactive or inconclusive.

SMILES	12-LOX inh	HP1b binding inh	Sfp PPTase inh	BAZ2B block	JMJD2A Tudor inh	G9a inh
COc1cc(C2C(C#N)=C(N)Oc3n[nH]c(-c4ccccc4)c32)cc(OC)c1OC (stereo unspecified)	0	-	-	-	-	-
CN(C)c1ccc(CN(CC2CCCO2)C(=O)COc2ccccc2Cl)cc1 (stereo unspecified)	0	?	-	40µM	45µM	13µM
O=C1CCCC2=C1C(c1ccc(O)c(Br)c1)C1=C(CCCC1=O)O2	0	-	-	-	-	-
Cn1nc(C(=O)Nc2ccc(Cl)c(S(=O)(=O)N3CCOCC3)c2)c2ccccc2c1=O	0	0	-	0	0	0[12.7 µM]
c1cncc(-c2nn3c(Cn4cnc5ccccc54)nnc3s2)c1	?	?	0	0	89.1µM	?
O=C1NN(c2ccccc2)C(=O)/C1=C\c1ccc(-c2cc([N+](=O)[O-])ccc2O)o1	?	45µM	79µM	32µM	50µM	-
O=C(CN1CCCCC1)Nc1ccc(NC(=O)c2ccccc2Cl)cc1Cl	0	0	0	0	0	10µM
Cc1c(S(=O)(=O)c2ccccn2)c(N)n(Cc2cccc(Cl)c2)c1C	?	0	?	0	0	28µM
COc1ccc(-c2nn(-c3ccccc3)cc2C2CC(c3cccs3)=NN2C(=O)CCCC(=O)O)cc1 (stereo unspecified)	0	0	0	79µM	0	?
COc1cc2c(cc1OC)C1=C(C#N)CN(CC(=O)O)CN1CC2	0	0	0	79µM	22µM	35µM
COCCCNC(=S)N/N=C/c1ccc2ccccc2c1	0	0	0	?	0	50µM
O=C(CCNC(=O)c1ccc(Cl)cc1)Nc1ncccc1O	0	0	0	79µM	0	0
CCCCC1CCC(C(=O)Oc2ccc(OCC)cc2)CC1 (stereo unspecified)	0	-	-	-	-	-
O=C(NC(=S)Nc1ccccc1N1CCN(C(=O)c2ccccc2)CC1)c1cccs1	15.8µM	0	0	0	0	0
CCN(CC)S(=O)(=O)c1ccc(N2CCOCC2)c(NS(=O)(=O)c2cccs2)c1	0	0	-	0	0	0[2.33 µM]
Cc1cc(C)c2c(c1)[C@@H]1C=CC[C@@H]1[C@H](c1ccc(S(=O)(=O)N3CCOCC3)cc1)N2	?	0	10µM	0	?	3.5µM
CCn1c(=O)c2c(nc(-n3nc(C)cc3C)n2Cc2c(F)cccc2Cl)n(C)c1=O	0	-	-	-	-	-
CN1CCN(Cc2nc(C3(O)CCN(CC4CCCCC4)CC3)cs2)CC1	0	-	-	-	-	-
COc1ccc(C(=O)N2CCC3(CC2)NC(=O)N(c2cccc(F)c2)N3)c(OC)c1	1.26µM	-	-	-	-	-
Cc1cc(/C=C(\C#N)c2nc3ccccc3[nH]2)c(C)n1C	?	0	0	0	0	0
Cc1cccc(C(=O)Nc2onc(C)c2C#N)c1	0	0	0	?	89µM	-
O=C(Nc1nc(=S)ss1)c1ccc(Cl)cc1Cl	?	?	13µM	0	0	?
COc1ccc2c(c1)Cc1sc(NC(=O)c3ccccc3)nc1-2	?	0	50.1µM	0	0	?
Cc1nc(CN2CCN(C(=O)NCCc3ccccn3)CC2)cs1	0	-	-	-	-	-
Cc1cccc(-n2c(C)cc(/C=C3/C(=N)N4C(c5ccccc5)=CSC4=NC3=O)c2C)c1	0	0	0	0	0	0
SMILES	12-LOX inh	HP1b binding inh	Sfp PPTase inh	BAZ2B block	JMJD2A Tudor inh	G9a inh
O=C(NCCCOC1CCCCC1)C1CCCO1 (stereo unspecified)	0	-	-	-	-	-
Cc1ccc(-c2csc(NC(=O)Cc3ccc(F)cc3)n2)o1	?	?	12.6µM	0	0	10µM
O=C(C(c1ccccc1)c1ccccc1)N1CCN(Cc2ccccn2)CC1	?	?	0	56.2µM	3.98µM	?
COc1ccc(OC)c(C2C(C(C)=O)=C(O)C(=O)N2CCc2ccc(OC)c(OC)c2)c1 (stereo unspecified)	?	0	0	0	0	?
COc1cccc(C(=O)NCCCNC(=O)c2nc3ccccc3c(=O)[nH]2)c1	0	-	-	-	-	-
CCOC(=O)C1=C(O)c2ccccc2C(=O)/C1=C\c1ccc(CC)cc1	?	0	2µM	20µM	22.4µM	5.62µM
COc1ccc(Cc2nnc(N/N=C/c3ccc(O)cc3O)[nH]c2=O)cc1OC	0	0	?	5µM	14µM	0
O=C1N=C(N2CCOCC2)S/C1=C1\C(=O)N(Cc2ccccc2)c2ccccc21	?	0	0	0	0	0
O=C(N/N=C/c1ccccc1)C1CC1c1ccccc1 (stereo unspecified)	0	-	-	-	-	-
COC(=O)N/N=C(\C)c1cccc(C(F)(F)F)c1	0	0	0	0	0	0
O=C(CSc1ncccn1)N1CCN(C(c2ccccc2)c2ccccc2)CC1	0	0	0	0	0	5.6µM
Cc1ccc2c(c1)nc1n2[C@@H](CNCc2ccccc2)COC1	0	-	-	-	-	-
CCOc1ccc2nc(NCCNC(=O)C3CC3)c(C)cc2c1	0	0	0	0	0	79.4µM
O=C1c2ccccc2C(=O)N1CC#CCN1CCN(C(c2ccccc2)c2ccccc2)CC1	?	0	0	50.1µM	?	?
O=CNc1ccc(O)cc1	0	-	-	-	-	-
CN(C)CCCN(C(=O)c1cccc(Br)c1)c1nc2c(F)cc(F)cc2s1	0	-	-	-	-	-
CSc1ccc(/C=N/N2CCN(Cc3ccc(Cl)cc3)CC2)cc1	0	0	0	22µM	?	?
Cc1ccccc1C(=O)N1CCc2c([nH]c3ccccc23)C1C(F)(F)F (stereo unspecified)	0	?	0	?	0	?
Cc1ccc(NC(=O)c2oc3ccccc3c2C)cc1C	0	-	-	-	-	-
CCOC(=O)c1ccccc1NC(=O)CN1CCCN(Cc2cccc(OC)c2)S1(=O)=O	0	-	-	-	-	-
COc1ccccc1OCCN1C(=O)C(NC(C)=O)c2ccccc21 (stereo unspecified)	0	-	-	-	-	-
CCOC(=O)Cn1c(S(=O)(=O)Cc2ccc(Cl)cc2)nc(-c2ccccc2)c1-c1ccccc1	0	0	0	0	0	-
CCCc1ccccc1OCCNC(C)=O	0	0	0	0	16µM	0
Cc1ccc(CSCC(=O)Nc2cc(S(=O)(=O)N3CCOCC3)ccc2OC(C)C)cc1	?	0	-	?	0	50µM
Nc1cc(=O)[nH]c(SCC(=O)N2N=C(c3ccc4ccccc4c3)CC2c2ccccc2)n1 (stereo unspecified)	0	0	0	?	?	0[12.7 µM]
Cc1ccc(NC(=S)NCc2ccccn2)cc1	?	0	0	0	?	0[0.501 µM]
O=c1[nH]n(-c2ccccn2)c(=O)c2ccccc12	?	0	0	-	79µM	?
Cc1cc2c(Nc3ccc(O)cc3)ncnc2s1	?	0	0	?	0	56µM
CCn1ncc(NC(=S)Nc2ccc3c(c2)OCO3)c1C(N)=O	0	0	56µM	0	0	20µM
COc1ccc(O[C@H]2C=C[C@@H](c3ccccc3)O[C@@H]2COC(=O)CC/C(C)=N/OC[C@@H](O)[C@H]2O[C@@H]3OC(C)(C)O[C@@H]3[C@H]2O)cc1	-	-	0	?	-	79µM
